GCN5L2 inh-1: qHTS Assay for Inhibitors of GCN5L2; GCN5L2 HAT assay, ThioGlo1 CoA-SH fluorescence; Potency, µM (doses to about 58.9 µM), hits mostly inhibitors; actives 0.21% (n = 390,000); AID 504327, 2011
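ThioGlo1-coupled HAT assay: 20nM GCN5L2, 70uM acetyl-CoA, 75uM H3(1-25) peptide, pH 7.5. Fluorescence read at 340/540nm at start and after 20 min at room temperature.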
PLK1 PBD block: qHTS for Inhibitors of PLK1-PDB (polo-like kinase 1 - polo-box domain): Primary Screen | Serine/threonine-protein kinase PLK1 (Homo sapiens), P53350 | Potency, µM, most hits filed as inhibitors | actives 2.8% (n = 360,000) | AID 720504, 2013 | Plk1 PBD binding of FITC phosphopeptide, fluorescence polarization; also: series mostly up to about 57 µM; nearly all actives have a fitted effect of over 65% in size
VDR inh: Inhibitors of the vitamin D receptor (VDR): qHTS. Potency, µM, most hits filed as inhibitors. actives 0.93% (n = 400,000). VDR-SRC2-3 peptide fluorescence polarization, 2 h
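Fluorescence polarization assay measuring small-molecule disruption of VDR binding to the coregulator peptide SRC2-3. Compounds were pin-transferred (23 nl) into the reagent mix and incubated 2 h at room temperature before reading.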
12-LOX inh: Primary qHTS assay for inhibitors of human arachidonate 12S-lipoxygenase (ALOX12): Round 2; actives 1.1% (n = 580,000); purified 12hLO, xylenol orange hydroperoxide absorbance; Potency, µM (top dose mostly 108 µM), actives largely listed as inhibitors; Polyunsaturated fatty acid lipoxygenase ALOX12 (Homo sapiens), P18054
Target sequence (P18054 whole entry, looked up): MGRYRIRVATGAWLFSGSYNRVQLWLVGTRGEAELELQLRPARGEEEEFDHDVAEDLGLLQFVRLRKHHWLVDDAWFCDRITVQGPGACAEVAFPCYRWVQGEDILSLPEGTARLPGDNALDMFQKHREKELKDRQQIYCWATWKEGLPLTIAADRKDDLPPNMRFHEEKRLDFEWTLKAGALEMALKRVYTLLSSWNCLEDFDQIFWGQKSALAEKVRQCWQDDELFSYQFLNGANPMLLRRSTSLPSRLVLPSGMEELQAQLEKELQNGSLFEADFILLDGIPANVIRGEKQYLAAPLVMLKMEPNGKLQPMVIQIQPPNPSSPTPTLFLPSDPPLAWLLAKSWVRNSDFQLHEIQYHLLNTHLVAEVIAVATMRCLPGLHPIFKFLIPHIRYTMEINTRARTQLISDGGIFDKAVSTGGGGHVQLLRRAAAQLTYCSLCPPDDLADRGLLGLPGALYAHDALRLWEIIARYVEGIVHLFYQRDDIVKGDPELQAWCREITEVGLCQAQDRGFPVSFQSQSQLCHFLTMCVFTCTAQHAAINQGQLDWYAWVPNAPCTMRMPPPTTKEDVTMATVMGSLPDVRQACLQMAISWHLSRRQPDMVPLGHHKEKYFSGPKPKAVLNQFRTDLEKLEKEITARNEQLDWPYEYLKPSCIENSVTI
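Purified human 12hLO at 150 nM in 25 mM Hepes, 0.01% Triton X-100, pH 7.0, preincubated 15 min at room temperature with compound. Reaction started with 40 uM arachidonic acid, 30 min at room temperature. Hydroperoxide measured by Fe-xylenol orange, 573/405 nm absorbance ratio.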
GCN5L2 inh-2: qHTS Assay for Inhibitors of GCN5L2: Hit confirmation. actives 70% (n = 140). Potency, µM, actives largely listed as inhibitors. GCN5L2 HAT, ThioGlo1 CoA fluorescence, 20 min. AID 588347, 2011. shares compounds with GCN5L2 inh-1
Each line names hits and unclear results; the compound was inactive in the other large screens (follow-up assays come after a bar, where shown). Sampled rows, rich in hits. Any-hit rate of the full collection: about 3%. Calls follow the shape of the dose curve; as a rule, active = well fitted curve in the direction sought with a large enough effect; inconclusive = small, poorly fitted or top-dose-only effect, or another doubt; inactive = no such curve, though single readings can be large; an effect the other way counts as inactive or inconclusive.

CCc1ccc([C@@H]2CC=C(C(=O)O)[C@H](c3ccc(C(C)(C)C)cc3)N2S(=O)(=O)c2ccc(C)cc2)cc1	GCN5L2 inh-1 18µM, PLK1 PBD block 24µM | GCN5L2 inh-2 18
COC(=O)c1sccc1NC(=O)CC1C(=O)NCCN1C(=O)c1c(F)cccc1Cl (stereo not given)	GCN5L2 inh-1 inconclusive | GCN5L2 inh-2 inconclusive
CCOC(=O)C1CCCN(C(=O)c2cc(-c3ccco3)nc3ccccc23)C1 (stereo not given)	GCN5L2 inh-1 28µM, PLK1 PBD block inconclusive, VDR inh inconclusive, 12-LOX inh 8.9µM | GCN5L2 inh-2 18
O=C(NCc1cccnc1)c1ccc(-c2ccc(Cl)cc2)o1	12-LOX inh inconclusive
NC(=O)c1nn(CC(=O)NCc2ccc(F)cc2)c(=O)c2ccccc12	none (no result: GCN5L2 inh-1, PLK1 PBD block, VDR inh)
N#Cc1c(-c2cccs2)nc(SCc2ccc(Cl)cc2)[nH]c1=O	GCN5L2 inh-1 25µM, PLK1 PBD block 21µM, 12-LOX inh inconclusive | GCN5L2 inh-2 29
COc1cc(CCc2ccccc2)c(C(=O)O)c(O)c1C/C=C(/C)CCC=C(C)C	GCN5L2 inh-1 14µM, PLK1 PBD block 24µM, 12-LOX inh inconclusive | GCN5L2 inh-2 11
O=C(Nc1ccccc1)NC1(C(=O)NCCCN2CCOCC2)CCCCC1	none
COc1ccc(Oc2coc3cc(OC(=O)c4cccs4)ccc3c2=O)cc1	none
CCN1CCN(CCN2CC3(CCN(C4CCOCC4)CC3)OC2=O)CC1	none (no result: GCN5L2 inh-1, PLK1 PBD block, VDR inh)
CCOC(=O)c1ccc(-n2c(C)ccc2C)cc1	none
N=C1/C(=C/c2ccc(-c3cccc(C(=O)O)c3)o2)C(=O)N=C2SC=C(c3ccccc3)N12	GCN5L2 inh-1 22µM, PLK1 PBD block 15µM, 12-LOX inh 28µM | GCN5L2 inh-2 16
N#C/C(=C\c1cccs1)C(=O)c1ccccc1Cl	GCN5L2 inh-1 inconclusive, PLK1 PBD block 1.5µM, VDR inh 35µM, 12-LOX inh inconclusive | GCN5L2 inh-2 inconclusive
Cc1ccc(S(=O)(=O)N2[C@@H](c3ccc(C(C)(C)C)cc3)C(C(=O)O)=CC[C@H]2c2ccc(C(C)C)cc2)cc1	GCN5L2 inh-1 14µM, PLK1 PBD block 17µM, 12-LOX inh 40µM | GCN5L2 inh-2 13
O=C(O)c1cccc2c1C(=O)c1ccc(-c3ccc(F)cc3OCc3ccccc3)cc1S2(=O)=O	GCN5L2 inh-1 22µM, PLK1 PBD block 21µM (no result: 12-LOX inh) | GCN5L2 inh-2 inconclusive
O=C(O)c1ccc(N2N=C(c3ccccc3)CC2c2ccccc2)cc1 (stereo not given)	GCN5L2 inh-1 16µM, PLK1 PBD block inconclusive, 12-LOX inh inconclusive | GCN5L2 inh-2 14
COc1ccccc1/C=C1\Oc2cc(OS(=O)(=O)c3ccccc3)ccc2C1=O	none (no result: GCN5L2 inh-1, PLK1 PBD block, VDR inh)
COc1cc(/C=C2\NC(=O)NC2=O)c(Br)cc1OCc1ccccc1F	none (no result: GCN5L2 inh-1, PLK1 PBD block, VDR inh)
Cc1ccc(S(=O)(=O)/N=C2/C=C(Sc3ncn[nH]3)C(=O)c3ccccc32)cc1	GCN5L2 inh-1 22µM, PLK1 PBD block 0.75µM, VDR inh 10µM (no result: 12-LOX inh) | GCN5L2 inh-2 1.3
CC(=O)Nc1cc(-c2ccccc2)cn2c(-c3ccc(F)c(Cl)c3)cnc12	12-LOX inh inconclusive (no result: GCN5L2 inh-1, VDR inh)
CC(SC(C)c1ccc(F)cc1)C(N)=O (stereo not given)	none (no result: GCN5L2 inh-1, PLK1 PBD block, VDR inh)
O=C(N/N=C/c1ccc(Oc2ccccc2)cc1)c1cccs1	none (no result: GCN5L2 inh-1, PLK1 PBD block, VDR inh)
Cc1ccc(S(=O)(=O)NC(C(=O)Oc2ccc3c(C(F)(F)F)cc(=O)oc3c2)c2ccccc2)cc1 (stereo not given)	GCN5L2 inh-1 inconclusive, 12-LOX inh 50µM | GCN5L2 inh-2 inconclusive
C/C(=N\NC(N)=S)C(=O)O	none (no result: GCN5L2 inh-1, PLK1 PBD block, VDR inh)
O=C(NC1=C(Nc2ccc(Cl)cc2)C(=O)c2ccccc2C1=O)c1ccccc1	none
COc1ccc(C=NNC(=S)NN=Cc2ccc(OC)c(OC)c2)cc1OC	VDR inh inconclusive, 12-LOX inh inconclusive (no result: GCN5L2 inh-1)
CCC(C)Sc1ccc(-c2nc3ccccn3c2NCc2ccccc2)cc1OC (stereo not given)	GCN5L2 inh-1 22µM (no result: 12-LOX inh) | GCN5L2 inh-2 inconclusive
O=C1C(c2c(O)[nH]c3ccccc23)=Nc2ccccc21	VDR inh inconclusive, 12-LOX inh inconclusive
Cc1ccc(S(=O)(=O)N2[C@@H](c3ccccc3F)C(C(=O)O)=CC[C@H]2c2ccc(C(C)C)cc2)cc1	GCN5L2 inh-1 inconclusive, PLK1 PBD block inconclusive, 12-LOX inh inconclusive
CC(=O)N1c2ccccc2C2(O)N=C(C)SC12 (stereo not given)	GCN5L2 inh-1 7.9µM, PLK1 PBD block 5.3µM, VDR inh inconclusive (no result: 12-LOX inh) | GCN5L2 inh-2 9.1
CCOc1ccc(N2C(=O)c3ccccc3NC2(C)CC)cc1 (stereo not given)	none
C[N+](C)(C)CCOC(c1ccccc1)c1ccccc1	none (no result: GCN5L2 inh-1, PLK1 PBD block, VDR inh)
COc1cccc(N=Cc2nc(-c3ccccc3)oc2OC(C)=O)c1	PLK1 PBD block inconclusive, VDR inh inconclusive
CCOC(=O)c1cnc2cc(C)nn2c1-c1ccccc1	GCN5L2 inh-1 40µM | GCN5L2 inh-2 14
CC(C)CCNC(=O)C(NC(N)=O)C(C)C (stereo not given)	none (no result: GCN5L2 inh-1, PLK1 PBD block, VDR inh)
Cc1nc(SCC(=O)c2ccc(F)cc2)n[nH]1	GCN5L2 inh-1 22µM, PLK1 PBD block 27µM, VDR inh 71µM | GCN5L2 inh-2 inconclusive
CC(=O)n1cc(C(C[N+](=O)[O-])SCCN)c2ccccc21 (stereo not given)	GCN5L2 inh-1 25µM, PLK1 PBD block 5.3µM, VDR inh 22µM (no result: 12-LOX inh) | GCN5L2 inh-2 36
Cc1c(C(=O)O)[nH]c2ccc([N+](=O)[O-])cc12	PLK1 PBD block inconclusive
COc1ccc(OC)c(NC(=O)Nc2nnc(N(C)C3CCCCC3)s2)c1	none (no result: GCN5L2 inh-1, PLK1 PBD block, VDR inh)
Cc1ccc2c(c1C)NC(C(=O)O)C1CC=CC21 (stereo not given)	GCN5L2 inh-1 22µM, PLK1 PBD block 19µM (no result: 12-LOX inh) | GCN5L2 inh-2 14
CNC(=O)NC(=O)C(C)OC(=O)c1c2c(nc3ccccc13)/C(=C/c1cccs1)CC2 (stereo not given)	GCN5L2 inh-1 14µM, 12-LOX inh inconclusive | GCN5L2 inh-2 inconclusive
O=C(C1=NN(c2ccccc2)C2C(=O)N(c3cccc(Cl)c3)C(=O)C12)c1ccccc1 (stereo not given)	GCN5L2 inh-1 25µM | GCN5L2 inh-2 36
CCN(CC)C(=O)COC(=O)c1cc(-c2ccco2)nc2ccccc12	GCN5L2 inh-1 inconclusive, PLK1 PBD block inconclusive, 12-LOX inh inconclusive | GCN5L2 inh-2 32
COc1ccc(CNC(=S)N/N=C/c2ccc(OC)c(OC)c2)cc1	none

Compound activity deposited in PubChem by National Center for Advancing Translational Sciences (NCATS).
